Consider 40 compounds from PubChem BioAssay (NCI).

This is part of a sample that, as a whole, favours compounds with a hit. Of some 83,000 tested, about 20% had one in any assay.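 A percent growth of 40 corresponds to 60% growth inhibition; 0 means no net growth; -100 means all cells died. Active threshold: below 10.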 Values without a mark were called inactive. Active and inactive are the calls of the source.

In the assay the test system is OVCAR-5 ovarian. The assay is described as follows: NCI-60 one-dose screen, 48 h (100 = growth as untreated, 0 = no growth, -100 = all killed). Particulars: 10 µM unless noted. On the procedure: Growth inhibition of the OVCAR-5 human tumor cell line is measured as a screen for anti-cancer activity. Cells are grown in 96 well plates and exposed to the test compound for 48 hours. Compounds are tested at a single concentration, which is 10^-5 M for most compounds. The reported endpoint is percent growth (GI% or GIPRCNT), where numbers from 0 - 100% represent growth inhibition, and numbers from -100% - 0 represent cell death. For example, a value of 40 represents 60% growth inhibition. A value of 0 means no net growth occurred over the course of the experiment. A value of -40 indicates 40% of cells at the beginning of the experiment died by the end of the experiment. A value of -100 means all cells are dead at the end of the experiment.
NCI-60 Human Tumor Cell Lines Screen was performed using the standard one-dose NCI protocol, which is described in more detail at https://dtp.cancer.gov/discovery_development/nci-60/default.htm.
Compounds with GIPRCNT values below 10 were considered active. Activity score was based on GIPRCNT using the following formula: […]
Score is 0 for GIPRCNT values of 100 or above, 50 for GIPRCNT values of 0, and 100 for GIPRCNT values of -100.
With `N#Cc1c(-c2ccc(F)cc2)nc(N/N=C/c2c[nH]c3ccccc23)nc1N1CCOCC1`, the growth is 94.8%.

`S=c1ssnc1-c1cc2ccccc2o1`: the growth is 105%.

For the compound `CC(=O)O[C@@H]1C[C@]2(C)[C@H]3[C@H](O)C[C@@H]4C5=CC(C)(C)CC[C@]5(C)CC[C@@]4(C)[C@]3(C)CC[C@H]2C(C)(C)[C@H]1O`, the growth is 106%.

For `O=C1NCc2ccc3c(-c4cccc(Cl)c4)c[nH]c3c21`, the growth was 39.7%.

With `COc1ccc(NC(=O)c2sc3nc(C)c(C(C)=O)cc3c2N)cc1`, the growth was 91.3%.

Consider `Nc1c(C(=O)Nc2ccccc2Cl)sc2nc3c(cc12)CN(Cc1ccccc1)CC3`, for which the growth is 95.5%.

Consider `CCN1CCN(c2ccc(NC(=O)Nc3nc4ccc(-c5ccccc5OC)cc4s3)cc2)CC1`, for which the growth was -11.5% (active).

For `C[C@H]1[C@H](C)CC[C@]2(C(=O)OCCOCCOCC[P+](c3ccccc3)(c3ccccc3)c3ccccc3)CC[C@]3(C)C(=CC[C@@H]4[C@@]5(C)CC[C@H](OC(=O)C(Cl)Cl)C(C)(C)[C@@H]5CC[C@]43C)[C@H]12`, the growth was 37.3%.

Consider `Cc1cc(O)cc(O)c1N=NC1=NCCS1`, for which the growth was 101%.

As for `CCOC(=O)c1cnn(-c2nc(-c3ccc(F)cc3)c(C#N)c(N3CCOCC3)n2)c1N`, the growth is 95%.

Take `C#C[C@@]1(O)[C@@H](CO)O[C@@H](n2cc(Cl)c3c(N)ncnc32)[C@@H]1O`: the growth is 16.1%.

Turning to `c1ccc(-c2n(Cc3ccc4ccccc4n3)cc[n+]2Cc2ccc3ccccc3c2)cc1`, the growth was 22%.

As for `COc1ccc(-c2cn(-c3ccc(Cl)cc3)c(=S)[nH]2)cc1OC`, the growth is 64.1%.

Turning to `O=C(Nc1cc(Br)ccn1)c1cc2cc(Nc3nc(-c4ccccc4)nc4ccccc34)ccc2oc1=O`, the growth is 115%.

Consider `COc1ccc(-n2nc(C(=O)NCC(=O)O)nc2-c2ccccc2)cc1`, for which the growth was 100%.

Consider `CCOc1ccc(C2N(c3cc(OC)c(OC)c(OC)c3)C(=O)C2(F)F)cc1` (stereo not given), for which the growth was 66.5%.

For the compound `Cc1nc2sc(C(=O)Nc3ccccc3)c(N)c2cc1C(C)O` (stereo not given), the growth was 51.3%.

Regarding `CCOC(=O)/C=C1\SC(=Nc2ccc(C#N)cc2)N(CCN2C(=O)/C(=C/C(=O)OCC)SC2=Nc2ccc(C#N)cc2)C1=O`, the growth is 84.4%.

As for `C#CCOC(=O)[C@]1(C)CCC[C@]2(C)[C@H]3C[C@H]4C(C(C)C)=C[C@]3(CC[C@H]21)[C@@H]1C(=O)CCC(=O)[C@@H]14`, the growth was 93.8%.

As for `COc1ccc(-c2nc(C#N)c(NCC(c3ccc(Cl)cc3)N3CCCCC3)o2)cc1` (stereo not given), the growth was 96%.

For `CCOC(=O)C1CCN(S(=O)(=O)/N=C2/NC(=O)NC2=C(Cl)Cl)CC1`, the growth is 64%.

Consider `O=c1c2ccccc2oc2ccc(OCCCCCCN3CCCCCC3)cc12`, for which the growth was 58.9%.

On to `COc1ccc(-c2cs/c(=N\N=C\c3ccc(O)cc3O)n2/N=C/c2ccc(O)cc2O)cc1`, for which the growth is 10.6%.

With `N#Cc1c(-c2ccc(F)cc2)nc(N/N=C/c2cccc(O)c2)nc1N1CCOCC1`, the growth was 108%.

Take `COC(=O)CCc1cc(O)c2c(c1)[C@@H](C(=O)OC)[C@H](c1ccc(O)c(O)c1)O2`: the growth was 98.3%.

`COc1ccc2nc(-c3ccc(Cl)cc3)cc(-c3nnc(SCC(=O)Nc4ccc(/C(C)=N\O)cc4)o3)c2c1`: the growth is 81.1%.

Consider `COc1ccc2nc(-c3ccc(Cl)cc3)cc(-c3nnc(SC/C(=N/O)c4ccccc4)o3)c2c1`, for which the growth was 84.2%.

Take `CC(C)(C)c1ccc(O)c(Cc2cc(C(C)(C)C)ccc2O)c1`: the growth is 120%.

Take `Cc1ccn2c3c(c(C(=O)O)c2c1)C(=O)c1ccccc1C3=O`: the growth was 121%.

Consider `O=C(Nc1nc(-c2ccccc2Cl)cs1)c1cc(-c2ccc(Br)cc2)nc2ccccc12`, for which the growth was 70.6%.

In the case of `COc1cc(C(C)c2ccc3c(ccn3C)c2)cc(OC)c1OC` (stereo not given), the growth is 63.1%.

In the case of `COc1ccc(-c2nc(C#N)c(NCC(c3ccco3)N3CCCC3)o2)cc1` (stereo not given), the growth was 69%.

For the compound `COc1cc(NC(=O)c2cc(O)c(C/C=C(\C)CCC=C(C)C)c(O)c2)cc2c1O[C@]1(C)CC[C@@H](O)C(C)(C)[C@H]1C2`, the growth is 44.9%.

Consider `COc1ccc([C@H]2[C@@H](F)C(=O)N2c2cc(OC)c(OC)c(OC)c2)cc1F`, for which the growth was 43.6%.

Regarding `N#CC1C(c2ccc(Cl)cc2)=Nc2c(c(-c3ccccc3)nn2-c2ccccc2)C12C(=O)Nc1ccc(Cl)cc12` (stereo not given), the growth was 65.2%.

`CCC[S@](=O)c1ccc2nc(NC(=O)OC)[nH]c2c1`: the growth was 101%.

Take `CC(=O)Nc1ccc2c(c1)Cc1cc(F)ccc1-2`: the growth is 106%.

In the case of `Cc1cnc(-c2ccc(-c3ccc(NC(=O)Nc4c(F)cc(F)cc4F)cc3F)c3c2C(=O)NC3)[nH]1`, the growth is 71%.

As for `COc1ccc(Nc2cc(NC(=O)CNc3cc(OC)c(Cl)c(OC)c3Cl)ncn2)cc1`, the growth is 88.1%.

For `C#C[C@@]1(O)[C@@H](CO)O[C@@H](n2cc(-c3ccco3)c3c(N)ncnc32)[C@@H]1O`, the growth was 66.9%.
